Assay outcomes: PubChem BioAssay, National Center for Advancing Translational Sciences (NCATS)
GLP1R inv ag = qHTS of GLP-1 Receptor Inverse Agonists (Inhibition Mode) | Glucagon-like peptide 1 receptor (Homo sapiens), P43220 | HEK293 GLP-1R CRE-luciferase, luminescence, 24 h; GLP-1R form is constitutively active | Potency, µM (series often up to 38.3 µM), inactives show at the highest dose activity change, negative = inhibition, most hits filed as inhibitors | actives 1.6% (n = 410,000); also: potency is read from the fitted curve at half-maximal effect; % is scaled to controls: 0 for no effect and ±100 for the full control effect; nearly all actives have a fitted effect of over 55% in size
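GLP-1R inverse agonism mode: basal reporter luminescence in engineered HEK293 cells measured after one day of compound exposure at 37 deg C, with a 12 min room-temperature detection step.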
DRD3 antagonist = qHTS of D3 Dopamine Receptor Antagonist: qHTS | D(3) dopamine receptor (Homo sapiens), P35462 | actives 2.5% (n = 360,000) | max response, negative = inhibition, % | D3R cells, DiscoveRx beta-arrestin luminescence, antagonist mode; hits give low values | AID 652054, 2013; in the data active = max response below about -50%; inconclusive = no clear call, values can overlap the other calls; also: % is scaled to controls: 0 for no effect and ±100 for the full control effect
Target sequence (P35462 whole entry, looked up): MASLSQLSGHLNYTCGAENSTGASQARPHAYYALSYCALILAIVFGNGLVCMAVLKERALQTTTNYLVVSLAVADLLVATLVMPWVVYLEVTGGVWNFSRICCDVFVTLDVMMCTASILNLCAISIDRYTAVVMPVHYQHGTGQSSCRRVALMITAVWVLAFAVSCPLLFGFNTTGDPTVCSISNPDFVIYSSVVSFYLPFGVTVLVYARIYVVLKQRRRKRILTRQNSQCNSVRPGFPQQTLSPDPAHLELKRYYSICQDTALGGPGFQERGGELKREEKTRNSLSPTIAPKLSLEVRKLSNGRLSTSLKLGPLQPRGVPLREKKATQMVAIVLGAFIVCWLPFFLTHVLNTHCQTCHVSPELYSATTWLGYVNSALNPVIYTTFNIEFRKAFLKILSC
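Cells expressing the human receptor were seeded at 1500 cells/well, incubated overnight at 37 degrees C in 5% CO2, then exposed to library compounds with dopamine controls for 90 minutes at 37 degrees C before luminescent detection.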
GLP1R ag = qHTS of GLP-1 Receptor Agonists. AID 624172, 2012. Potency, µM (titrated, usually from 45.6 µM), for inactives: at the top dose activation, usual class: activators. Glucagon-like peptide 1 receptor (Homo sapiens), P43220. HEK293 GLP-1R CRE-luciferase, luminescence, 4-6 h; cells express a hypersensitive GLP-1R form. actives 0.007% (n = 380,000); also: potency is read from the fitted curve at half-maximal effect; % of control where 0% means no effect
DRD3 agonist = qHTS of D3 Dopamine Receptor Agonist: qHTS; D(3) dopamine receptor (Homo sapiens), P35462; D3R DiscoveRx beta-arrestin cells, luminescence, 90 min; max activation, %; actives 0.58% (n = 410,000); AID 652048, 2013; in the data active = max activation above about 30%; also: 0% is about no effect
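Cells at 1500/well, incubated overnight, then treated with pinned compounds (dopamine as control) for 90 min at 37 degrees C. DiscoveRx reagent added for 30 - 60 minutes at room temperature; luminescence read.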
* marks the source's active call; other numbers are inactive results; ? = inconclusive; / = not tested or not shown; ! = not active in a repeat; [ ] = remark or other dose. This is a sample that favours compounds with a hit; in the whole collection about 4.3% have one here. Unless noted, calls follow the shape of the dose curve; as a rule, active = well fitted curve in the direction sought with a large enough effect; inconclusive = small, poorly fitted or top-dose-only effect, or another doubt; inactive = no such curve, though single readings can be large; an effect the other way counts as inactive or inconclusive.

SMILES	GLP1R inv ag	DRD3 antagonist	GLP1R ag	DRD3 agonist
NCCSc1c(-c2ccccc2)[nH]c2ccccc12	?	-29	-5%	-7
CCOc1ccc(OCCCC(=O)N(C)CC(=O)Nc2ccccc2Br)cc1	-24%	-5	0%	0
Cc1cccc(NC(=O)CSC2=Nc3ccccc3C3=NC(CC(=O)NCc4cccs4)C(=O)N23)c1 (centres undefined)	9%	/	/	4
Nc1nonc1-n1nnc(C(=O)N/N=C/c2cccc(Cl)c2)c1CSc1ccccc1	?	12	-3%	39*
Cn1c(CCNC(=O)c2ccc(Cl)c(Cl)c2)nnc1SCc1ccc(Cl)c(Cl)c1	4%	-53*	2%	0
O=C(C[n+]1ccccc1)N/N=C/c1cc(Br)ccc1O	8%	-89*	1%	-2
COc1cc(C(=O)NCC(c2cccs2)N2CCOCC2)cc(Br)c1OCc1ccccc1 (centres undefined)	6.3µM*	-10	7%	-2
CCc1ccc(NC(=O)NCC2CCN(Cc3cccc(Cl)c3)CC2)cc1	13µM*	-52*	-8%	-4
Cc1nc2c(-c3ccccc3)c(C)nn2c(C)c1CCC(=O)Nc1ccccc1F	?	/	1%	15
CN(C)CCOC(c1ccccc1)c1ccccc1	4%	-52*!	3%	-71
COc1cc2c(cc1NC(=O)C(C)N1CCN(S(=O)(=O)c3ccccc3[N+](=O)[O-])CC1)oc1ccccc12 (centres undefined)	40%	-12	-2%	16
O=C(CN1C(=O)COc2ccccc21)NCCCN1CCN(c2ccccc2F)CC1	-21%	-91*	0%	2
CCc1nnc(NC(=O)c2ccc(S(=O)(=O)N(CC(C)C)CC(C)C)cc2)o1	?	-107*	-12%	-7
Oc1cccc(/C=N/NC(=S)Nc2cccnc2)c1O	-20%	46	3%	25
COc1ccc(/C(C)=N/NC(=S)NCc2ccco2)cc1	11µM*	7	23%	1
COc1ccc(-c2ocnc2C(=O)NCc2nn(-c3ccccc3)nc2C)cc1	10µM*	37	5%	28
CN(CCc1ccccn1)Cc1ccc(Cl)c(Cl)c1	?	-51*	-4%	-21
O=C(Nc1ccc([N+](=O)[O-])cc1)C(c1ccccc1)c1ccccc1	2.2µM*	?	-2%	-12
O=C(CC(c1ccccc1)c1ccccc1O)NCCN1CCOCC1 (centres undefined)	5%	-55*	21%	-4
O=C1CSC(c2cccc([N+](=O)[O-])c2)N1CCN1CCCCC1 (centres undefined)	13%	?	2%	0
CC1C(=O)N(Cc2ccc([N+](=O)[O-])cc2)c2ccccc2N1C(=O)c1c(F)cccc1F (centres undefined)	10µM*	0	4%	-10
COc1ccccc1CN(C)C[C@H]1OCc2cnnn2CCCC(=O)N([C@H](C)CO)C[C@@H]1C	18%	0	5%	-8
COc1ccccc1NC(=O)C(=O)NCCC1CCCCN1S(=O)(=O)c1ccc(F)cc1 (centres undefined)	-6%	-14	-6%	-23
O=C(N/N=C/c1ccc(O)cc1O)C(=O)N/N=C/c1ccc(O)cc1O	?	5	6%	40*
O=C(c1sccc1Cl)N1CCN(Cc2ccc3c(c2)OCO3)CC1	?	-5	-4%	-20
SMILES	GLP1R inv ag	DRD3 antagonist	GLP1R ag	DRD3 agonist
COc1ccc(S(=O)(=O)NCc2ccc(C(=O)NCc3ccccc3)cc2)cc1	18%	/	0%	-7
COc1ccccc1CN1CCC(CNS(=O)(=O)c2cc(-c3cc(C)no3)ccc2OC)CC1	11µM*	1	14%	-7
COC(=O)c1sc(S(=O)(=O)N2CCN(c3ccc(OC)cc3)CC2)c(C(=O)OC)c1C	16%	-19	6%	8
COc1ccc(Cl)cc1Cn1c(C)c(C(=O)NCc2ccccc2C(F)(F)F)sc1=O	?	?	-7%	-8
CCN(CC(=O)Nc1ccccc1OC)C(=O)c1ccc2[nH]c3c(c2c1)CC(C)CC3 (centres undefined)	?	-20	-3%	2
O=C(Nc1ccc(Cl)c(S(=O)(=O)N2CCOCC2)c1)c1ccc2c(c1)OCO2	11µM*	29	0%	1
Cc1ccc(-c2c(C(=O)N/N=C/c3ccc4c(c3)OCO4)nnn2-c2nonc2N)cc1	10µM*	-1	4%	2
CCOc1ccc(CNc2ccc(N3CCCC3)cc2)cc1	-7%	-12	-11%	-6
CC(=O)Oc1ccc2c(C)c(CC(=O)N3CCN(C(=O)C4COc5ccccc5O4)CC3)c(=O)oc2c1C (centres undefined)	-14%	-22	5%	2
CCC(=O)N1CCN(c2ccccc2NC(=O)COc2ccc(C(C)C)cc2)CC1	10µM*	1	15%	-1
CCN(CC)CCNC(=O)c1ccc(NC(=O)c2ccc(Cl)c(S(=O)(=O)N3CCCCCC3)c2)cc1	4µM*	?	?	-35
Cc1ccc(NC(=O)COC(=O)CCc2c(C)nc3ncnn3c2C)cc1	-31%	-12	12%	32*
CCCCCCN1C[C@@H](n2cc(C3CC3)nn2)[C@H](O)C[C@@H]1c1ccc(C)cc1	4µM*	-5	1%	0
CC(C)c1ccc(NC(=O)CSC2=Nc3ccccc3C3=NC(CCC(=O)NCc4ccco4)C(=O)N23)cc1 (centres undefined)	5%	/	/	8
COc1ccccc1CNc1nc(NCc2ccccc2OC)c2sccc2n1	11µM*	5	-3%	-4
CC(C)(CN1CCN(Cc2ccccc2)CC1)NS(=O)(=O)c1ccc(Cl)cc1	?	-61*	-6%	-18
O=C(Cn1cncn1)c1ccc(Cl)cc1	1%	-80*	-1%	2
C=CC1=C(C(=O)O)N2C(=O)[C@@H](NC(=O)/C(=N/OCC(=O)O)c3csc(N)n3)[C@H]2SC1 (stereo in doubt)	/	/	/	1
CCC(C)Cn1c(/C=C/c2ccccc2)nc2ccccc21 (centres undefined)	?	/	/	-14
COc1cc(OC)c(OC)cc1/C=C/c1nc2cc3ccccc3cc2c(=O)n1-c1ccccc1Br	6%	/	/	7
CCCOc1ccc(-c2nc(N3CCN(CC)CC3)c3ccccc3n2)cc1	7.9µM*	?	13%	-3
Cn1cnc(S(=O)(=O)N2CCCC(C(=O)Nc3ccc(OC(F)(F)F)cc3)C2)c1 (centres undefined)	-29%	/	/	5
CC(C)C(=O)N1CCC1(C)C(=O)NS(=O)(=O)c1cccs1 (centres undefined)	19%	-63*	-7%	-9
COc1ccc(Cn2c(O)c(C=Nc3ccccc3)c3ccccc3c2=O)cc1	7%	-1	11%	-5
O=S(=O)(CC(CN1CCOCC1)N1CCOCC1)c1ccccc1 (centres undefined)	12%	16	-8%	-4
CC1CCN(CCCCOc2ccc(F)cc2)CC1	-18%	-59*	0%	-39
CN(C)CCOC(c1ccccc1)c1ccccc1 (tested in a mixture with another compound)	-35%	-67*	14%	-77
CCOC(=O)CNC(=O)c1ccc(C)cc1	3%	0	8%	0
CCOC(=O)/C(C)=C1\NC(C)(C)Cc2ccccc21	7%	-1	-3%	1
